According to PubChem BioAssay AID1259313 (Sanford-Burnham Center for Chemical Genomics, 2017):
About 8,500 (2.5%) of roughly 340,000 compounds were called active.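 The calls were made as follows: active = melting temperature shift of at least 10% of the positive control shift, at one fixed dose; inactive = the rest.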 This excerpt belongs to a sample that is enriched for actives.

tested on: Glutamate receptor ionotropic, NMDA 3A (GRIN3A) ligand-binding domain; assay: binders of NR3A ligand-binding domain, primary screen, biophysical, differential scanning fluorimetry, uHTS (AID 1259313); settings: NR3A LBD differential scanning fluorimetry, at 25 µM, hits give high values, 0% = protein alone, 100% = glycine-bound protein

Tm shift relative to glycine control, active:
NC(=O)c1ccc(NC(=O)COC(=O)c2c3c(nc4ccccc24)/C(=C\c2ccc4c(c2)OCO4)CCC3)cc1 31.8%, O=C(Nc1ccccc1C(F)(F)F)c1cc(-c2ccc(O)cc2)on1 12.7%, CCC(=O)N1CCc2cc(Br)c(S(=O)(=O)NCCN3CCCCC3CC)cc21 (stereo not drawn) 12.6%, CCOc1ccccc1N1CCN(C(=S)Nc2ccc(S(N)(=O)=O)cc2)CC1 31.7%, O=C(Nc1cccc(F)c1)c1cc(-c2ccco2)nc2ccccc12 11.7%, O=C(Nc1ccc2oc(-c3ccc4ccccc4c3)nc2c1)c1cccs1 25.9%, COC(=O)c1ccc(NC(=O)c2ccco2)cc1 21.7%, Cn1cccc1C(=O)N1CCc2ccccc2C1 38.1%, CCCC1(C(=O)OCC)NC(c2ccc(N(C)C)cc2)C2C(=O)N(c3ccc4c(c3)OCCO4)C(=O)C21 (stereo not drawn) 17%, C#CCOCCOCCOCCNc1nc(N2CCN(C(=O)CCCCCCCCCCNC(=O)Cn3cc(CCCCCN)nn3)CC2)nc(N2CCN(C(=O)CCCCCCCCCCNC(=O)[C@H](CO)n3cc(CCCSC)nn3)CC2)n1 14.2%, CCc1cccc2c3c([nH]c12)C(CC)(CC(=O)O)OCC3 (stereo not drawn) 14.4%, CCC(=O)N(C)C(c1ccccc1Cl)c1nnnn1-c1c(C)cccc1C (stereo not drawn) 38.2%, CSC(=S)N/N=C/c1c[nH]c2ccccc12 30.1%, O=C(N/N=C/c1ccc(OC(=O)c2ccccc2Cl)cc1)c1ccc(O)cc1 24.6%, COc1ccc(C(CNC(=O)c2cccc(S(=O)(=O)Nc3ccccc3Cl)c2)N2CCOCC2)cc1 (stereo not drawn) 15.6%, C=CCn1c(=NC(=O)c2ccc(S(=O)(=O)N3CCCC3)cc2)sc2cc(NC(C)=O)ccc21 18.6%

Tm shift relative to glycine control, inactive:
O=C(CSc1ccc([N+](=O)[O-])cn1)Nc1ccc(N2CCOCC2)cc1 0.67%, Cc1noc(C)c1-c1ccc2ncnc(NC(C)c3ccco3)c2c1 (stereo not drawn) -0.81%, O=c1c2ccccc2nc2n1C(CSCc1ccccc1)CS2 (stereo not drawn) -1.4%, Cc1cc2c(=O)n(C)c(SCC(=O)c3cc4ccccc4o3)nc2s1 -0.65%, COc1ccc(Oc2coc3cc(OC(=O)c4cncc(Br)c4)ccc3c2=O)cc1 -4.3%, C=CCn1c(SCc2ccc(Cl)c(Cl)c2)nnc1C(CO)NC(=O)c1ccc(OC)cc1 (stereo not drawn) -6.08%, C[C@H](NC(=O)C1CC(=O)N(c2ccc3c(c2)OCCO3)C1)C(=O)N1CCC(C(=O)O)CC1 (stereo partly drawn) -0.91%, COc1cc(C(=O)NCCOC(=O)c2cccc(N(C)C)c2)cc(OC)c1OC 0.47%, O=C(CSc1nn(-c2ccc(F)cc2)c(=S)s1)NC1CCS(=O)(=O)C1 (stereo not drawn) -1.94%, C=CCn1c(C23CC4CC(CC(C4)C2)C3)n[nH]c1=S 0.44%, O=C1c2ccccc2NC(c2ccc(-c3cccc(Cl)c3)o2)N1O (stereo not drawn) -0.47%, O=C(c1ccc(F)cc1)c1c[nH]c(C(=O)NCc2cccnc2)c1 -1.06%, N#C/C(=C\N1CCOCC1)S(=O)(=O)c1ccc(Cl)cc1 -0.42%, Cc1cc(C)c2cc(CN(Cc3cccs3)Cc3nnnn3CC3CCCO3)c(=O)[nH]c2c1 (stereo not drawn) -5.51%, COc1cc2ccccc2cc1C(=O)Nc1ccc(S(=O)(=O)Nc2cc(C)on2)cc1 -5.06%, Cc1ccc2occ(/C=N/NC(=O)c3ccccc3C)c(=O)c2c1 -0.75%, COc1ccc(CCN2CC(C(=O)OCC(=O)NCc3ccccc3Cl)CC2=O)cc1OC (stereo not drawn) -0.25%, O=C(CN1CCN(S(=O)(=O)c2ccc(F)cc2)CC1)Nc1ccccc1F -1.4%, CC(=O)N(CN1C(=O)C2C3C=CC(C3)C2C1=O)c1cccc(Cl)c1 (stereo not drawn) -2.44%, COc1ccc2c(c1)C(=O)CC(c1ccccc1)O2 (stereo not drawn) -1.87%, O=C(Oc1ccc(-c2nnco2)cc1)c1ccc(F)c(S(=O)(=O)N2CCOCC2)c1 0.78%, Brc1ccccc1CN1CCC(Cc2ccccc2)CC1 0.68%, C=CCn1c(C)cc(C2=NNC(=NCC)SC2)c1C -0.92%, CC(C)CNS(=O)(=O)c1ccc(C(=O)Nc2ccc3c(c2)OCO3)cc1 -0.27%, CCCC(=O)Nc1ccc(C(=O)N/N=C/c2ccc[nH]2)cc1 0.18%, O=C1NC(c2ccncc2)Nc2sc3c(c21)CCCC3 (stereo not drawn) 0.51%, CCOC(=O)CNc1nc(Cl)nc(Nc2ccccc2)n1 -0.5%, C#CCOCCOCCOCCNc1nc(N2CCN(C(=O)[C@H](C(C)C)n3cc(CCO)nn3)CC2)nc(N2CCN(C(=O)[C@H]([C@@H](C)CC)n3cc(CCCN=C(N)N)nn3)CC2)n1 1.78%, COc1ccc(CCNC(=O)NS(=O)(=O)c2ccc(C)cc2)cc1OC -2.28%, Cc1cccc([C@@H]2[C@@H]3C(=O)N(Cc4ccccc4)C(=O)[C@@H]3[C@]3(C)C(=O)N(c4ccc(Br)cc4)C(=O)N23)c1 -3.72%, COCC(C)N=CC1=C(O)CC(C)(C)CC1=O (stereo not drawn) 1.32%, Cc1cc(NS(=O)(=O)c2ccc(NC(=S)NC(=O)c3ccc(F)cc3Cl)cc2)no1 0.87%, O=C(Nc1ccc(F)cc1)c1cc2c(s1)CCCC2 6.13%, COC(=O)C1NN=C(C(=O)c2ccc(Br)cc2)C1c1cccc(Br)c1 (stereo not drawn) -3.88%, CCOc1ccc(NC(=O)CSc2nncn2C)cc1 -0.09%, CCc1cccc(CC)c1NC(=S)NCc1ccc2[nH]c(C)cc2c1 -6.16%, COc1cc(/C=N/NC(=O)Nc2ccccc2)ccc1OCCOc1ccccc1C -1.19%, CCN(CC)S(=O)(=O)c1ccc(C(=O)N2CCN(C3=NS(=O)(=O)c4ccccc43)CC2)cc1 0.26%, CCN(CC)c1ccc(NC(=O)c2ccc(Cl)nc2)cc1 -1.3%, CC(C)(C)c1cc2cccnc2n1Cc1ccccc1 -1.7%, COC(=O)Nc1sc2nc(C)cc(C)c2c1-n1cccc1 -4.15%, CC(C)(C)c1ccc(/C=C2\SC(=O)N=C2N)cc1 -1.96%, C=CCN1C(=O)C(O)(CC(=O)c2ccccn2)c2ccccc21 (stereo not drawn) -0.48%, COc1ccc(C2c3[nH]c4ccccc4c3C[C@H]3C(=O)N(CC(C)C)CC(=O)N23)c(OC)c1 (stereo partly drawn) -1.75%, COC(=O)C1=C(C)N(Cc2ccccc2)C(=NCCCOC(C)C)N[C@H]1c1ccccc1 -2.6%, Cc1cc(C)nc(SCc2cn3c(C)cc(C)nc3n2)n1 -0.2%, CCC(CC)C(=O)Nc1cccc(C(=O)N2CCCC2)c1 -2.45%, O=C(N/N=C/c1ccsc1)c1cc(O)cc(O)c1 -11.7%, O=C(Nc1ccc(N2CCOCC2)cc1)c1ccc(-c2ccccc2[N+](=O)[O-])o1 -2.01%, Cc1cc(Cl)nc(NC(=O)Nc2cccc(Cl)c2)n1 -1.44%, Cc1ccc(Nc2nc(C)cc(C)c2C(N)=O)cc1 -2.09%, O=C(CC1C(=O)NCCN1C(=O)c1ccc([N+](=O)[O-])cc1)Nc1cccc(Cl)c1 (stereo not drawn) 0.67%, O=c1ccn(Cc2ccccc2Cl)cc1 0.42%, CC(=NNC(=O)c1ccc2nc[nH]c2c1)c1ccc(Br)cc1 -13%, COC(=O)C(C)Oc1ccc2c(-c3cccc([N+](=O)[O-])c3)cc(=O)oc2c1 (stereo not drawn) 0.72%, Cc1cccc(OCCC(=O)Nc2cc(S(=O)(=O)N3CCCCC3)ccc2N2CCOCC2)c1 6.71%, CC(N=Cc1nc(-c2ccccc2)oc1O)c1ccccc1 (stereo not drawn) 1.17%, O=C(c1ccccc1)C(Cn1cncn1)C(Sc1ccccc1)c1ccccc1 (stereo not drawn) 0.35%, Oc1ccc(-c2nc3ccccc3nc2-c2ccc(O)cc2O)c(O)c1 -6.22%, COCCn1c(=NC(=O)c2ccccc2[N+](=O)[O-])sc2cc(S(C)(=O)=O)ccc21 3.81%, Cc1ccc(S(=O)(=O)N(C)CC(=O)NCCc2c[nH]c3ccccc23)cc1 1.04%, COc1ccc(/C(C)=N/NC(=O)c2ccc3nc[nH]c3c2)cc1 -1.41%
